Drawing on PubChem BioAssay (NCI), this text covers growth inhibition for five compounds.

Test [1] is described as follows: NCI Yeast Anticancer Drug Screen. Data for the rad50 strain (AID 155).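 Further: 0% = growth of vehicle-only cultures of the same strain.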 The note with it: S. cerevisiae rad50 strain growth inhibition, stronger effect = higher value. In short, it runs like this:
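Relative growth inhibition (compound vs vehicle) was measured in yeast with a defined repair-gene alteration.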

The nature of test [2]: NCI Yeast Anticancer Drug Screen. Data for the mec2-1 strain (AID 157). The note with it: S. cerevisiae mec2-1 strain, stronger effect = higher value. Summed up: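 Strain: mec2-1 (DNA repair/cell cycle alteration). Compound exposure, then growth measured; inhibition expressed relative to vehicle.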
Test [3] can be described thus: NCI Yeast Anticancer Drug Screen. Data for the sgs1 mgt1 strain (AID 161).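 Further: 0% = growth of cultures given vehicle only.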 Conditions: S. cerevisiae sgs1 mgt1 strain, stronger effect = higher value. Summed up:
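Genetically altered yeast, compound exposure, growth inhibition relative to vehicle.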

A short description of test [4]: NCI Yeast Anticancer Drug Screen. Data for the cln2 rad14 strain (AID 165).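 Further: 0% = growth equal to vehicle treated cultures.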 Conditions: S. cerevisiae cln2 rad14 strain, stronger effect = higher value. In short, it runs like this: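 Compounds are applied to the cln2 rad14 yeast strain, and growth is then compared with that of vehicle-treated cultures to give inhibition.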
A short description of test [5]: NCI Yeast Anticancer Drug Screen. Data for the bub3 strain (AID 167). Conditions: S. cerevisiae bub3 mutant strain, stronger effect = higher value. In short, it runs like this:
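Screening used yeast with an engineered genetic alteration affecting cell cycle control. Compound-exposed cultures were compared with vehicle cultures, and reduced growth was taken as inhibition.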

The nature of test [6]: NCI Yeast Anticancer Drug Screen. Data for the mlh1 rad18 strain (AID 175). The note with it: S. cerevisiae mlh1 rad18 strain growth inhibition, stronger effect = higher value. In short, it runs like this: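 Read-out is yeast growth inhibition, calculated against vehicle-only controls. The compound was applied to a strain engineered with DNA damage repair alterations.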
The mark [7] stands for this setting: at 5.0 µM (retest, dose inferred, filed as 0.5).
Setting [8] is: at 50.0 µM (retest, dose inferred, filed as 5.0).

The structures appear in SMILES notation. About 79,000 compounds went through this panel and 15% of them were active in at least one assay; those are over-represented in the sample as a whole. A number with no mark means an inactive call. Active and inactive are the calls of the source. No stated cut-off is given here; in the data, active means growth inhibition above about 70%; inactive means the rest.

Turning to `CCOC(=O)C[n+]1c(C)sc2ccccc21`, the growth inhibition in test [1] (setting [7]) was -4%; in test [1] (setting [8]), 23%; in test [1] (at 50.0 µM), 78.4% (active); in test [2] (setting [7]), -3%; in test [2] (setting [8]), 28%; in test [2] (at 50.0 µM), 40.1%. Besides, the growth inhibition in test [3] (setting [7]) is 0%; in test [3] (setting [8]), 54%; in test [3] (at 50.0 µM) it was 37.6%; in test [4] (setting [7]) it was -7%; in test [4] (setting [8]), 18%; in test [4] (at 50.0 µM), 17.6%. Besides, the growth inhibition is -6% in test [5] (setting [7]); 15% in test [5] (setting [8]); 39.6% in test [5] (at 50.0 µM); -3% in test [6] (setting [7]); 43% in test [6] (setting [8]); 19.2% in test [6] (at 50.0 µM).
On to `CC(NNC(=S)N1CCCC1)c1ccc2ccccc2n1` (stereo not given), for which the growth inhibition in test [1] (setting [7]) was 24%; in test [1] (setting [8]) it was 96% (active); in test [1] (at 50.0 µM), 98% (active); in test [2] (setting [7]), 6%; in test [2] (setting [8]) it was 96% (active); in test [2] (at 50.0 µM), 98.2% (active). Moreover, the growth inhibition was 22% in test [3] (setting [7]); 96% (active) in test [3] (setting [8]); 98% (active) in test [3] (at 50.0 µM); 4% in test [4] (setting [7]); 95% (active) in test [4] (setting [8]); 97% (active) in test [4] (at 50.0 µM). The growth inhibition in test [5] (setting [7]) was 7%; in test [5] (setting [8]), 97% (active); in test [5] (at 50.0 µM) it was 98.2% (active); in test [6] (setting [7]) it was 15%; in test [6] (setting [8]), 98% (active); in test [6] (at 50.0 µM), 96.4% (active).
Consider `S=C(NN1CCOCC1)SSC(=S)NN1CCOCC1`, for which the growth inhibition in test [1] (setting [7]) is 97% (active); in test [1] (setting [8]), 99% (active); in test [1] (at 50.0 µM), 99.5% (active); in test [2] (setting [7]) it was 97% (active); in test [2] (setting [8]) it was 99% (active); in test [2] (at 50.0 µM) it was 99.6% (active). For the same compound, the growth inhibition was 94% (active) in test [3] (setting [7]); 99% (active) in test [3] (setting [8]); 99.6% (active) in test [3] (at 50.0 µM); 92% (active) in test [4] (setting [7]); 83% (active) in test [4] (setting [8]); 99.3% (active) in test [4] (at 50.0 µM). The growth inhibition in test [5] (setting [7]) is 34%; in test [5] (setting [8]), 99% (active); in test [5] (at 50.0 µM), 99.8% (active); in test [6] (setting [7]), 77% (active); in test [6] (setting [8]), 99% (active); in test [6] (at 50.0 µM) it was 99.5% (active).
As for `CN1/C(=C/C=C/C(I)=C/C=C/C2=[N+](C)c3ccccc3C2(C)C)C(C)(C)c2ccccc21`, the growth inhibition was 1% in test [1] (setting [7]); 88% (active) in test [1] (setting [8]); 60.5% in test [1] (at 50.0 µM); 8% in test [2] (setting [7]); 89% (active) in test [2] (setting [8]); 50.1% in test [2] (at 50.0 µM). Besides, the growth inhibition in test [3] (setting [7]) was -4%; in test [3] (setting [8]), 92% (active); in test [3] (at 50.0 µM), 80.6% (active); in test [4] (setting [7]), 8%; in test [4] (setting [8]) it was 71% (active); in test [4] (at 50.0 µM), 79.4% (active). Also, the growth inhibition is -2% in test [5] (setting [7]); 89% (active) in test [5] (setting [8]); 76.3% (active) in test [5] (at 50.0 µM); -1% in test [6] (setting [7]); 89% (active) in test [6] (setting [8]); 84.7% (active) in test [6] (at 50.0 µM).
`OCc1c(-c2cccc3ccccc23)sc(-c2cccc3ccccc23)c1CO`: the growth inhibition is 59% in test [1] (setting [7]); 74% (active) in test [1] (setting [8]); 90% (active) in test [1] (at 50.0 µM); 20% in test [2] (setting [7]); 85% (active) in test [2] (setting [8]); 92.8% (active) in test [2] (at 50.0 µM). Also, the growth inhibition in test [3] (setting [7]) was 44%; in test [3] (setting [8]), 56%; in test [3] (at 50.0 µM), 86.8% (active); in test [4] (setting [7]) it was 63%; in test [4] (setting [8]), 81% (active); in test [4] (at 50.0 µM), 86.6% (active). Also, the growth inhibition in test [5] (setting [7]) is 39%; in test [5] (setting [8]), 82% (active); in test [5] (at 50.0 µM), 86.5% (active); in test [6] (setting [7]) it was 65%; in test [6] (setting [8]) it was 70% (active); in test [6] (at 50.0 µM), 88.4% (active).
